Assay results as given in PubChem BioAssay (NCATS).
Inconclusive results are not listed. Entries that show only a call come without a potency. Calls of active or inactive are those of the source. Calls follow the shape of the full dose curve.

experiment: Primary qHTS for inhibitors of SARS-S pseudo-typed particle cell entry (AID 1479145); conditions: SARS-S pseudotyped particle cell entry, luciferase reporter; series mostly up to 57.1 µM; also: nearly all actives have a fitted effect of over 45% in size

Compound | Potency
Nc1ccc(S(N)(=O)=O)cc1 | inactive
Cc1cc(C)c(NC(=O)CN(CC(=O)O)CC(=O)O)c(C)c1Br | inactive
COc1cc2c3cc1Oc1cc(ccc1O)C[C@@H]1c4c(cc(OC)c(O)c4Oc4ccc(cc4)C[C@@H]3N(C)CC2)CC[N+]1(C)C | inactive
CN1[C@@H]2CC(OC(=O)[C@H](CO)c3ccccc3)C[C@H]1[C@@H]1O[C@@H]12 (some centres undefined) | inactive
CC(C)(C)NCC(O)COc1ccccc1OCC1CCCO1 (centres undefined) | inactive
CC(=O)CC(c1ccc([N+](=O)[O-])cc1)c1c(O)c2ccccc2oc1=O (centres undefined) | inactive
CCC(Cc1c(I)cc(I)c(N)c1I)C(=O)O (centres undefined) | inactive
CCCCCCCCCCCCCCCCCC(=O)O | inactive
CCc1cc(C(N)=S)ccn1 | inactive
CC1CCc2c(N3CCC(O)CC3)c(F)cc3c(=O)c(C(=O)O)cn1c23 (centres undefined) | inactive
O=C(CO)[C@@H](O)[C@H](O)[C@@H](O)CO | inactive
CC(=O)OCC1=C(C(=O)O)N2C(=O)[C@@H](NC(=O)Cc3cccs3)[C@H]2SC1 | inactive
COc1ccc(O)cc1 | inactive
CC(=O)NC[C@H]1CN(c2ccc(N3CCOCC3)c(F)c2)C(=O)O1 | inactive
CC1CC(OC(=O)c2ccccc2O)CC(C)(C)C1 (centres undefined) | inactive
CC(=O)NCc1c(I)c(NC(C)=O)c(I)c(C(=O)O)c1I | inactive
CN1C(CSCC(F)(F)F)Nc2cc(Cl)c(S(N)(=O)=O)cc2S1(=O)=O (centres undefined) | inactive
O=C(Oc1ccccc1C(=O)O)c1ccccc1O | inactive
OC[C@H]1O[C@@H](n2cnc3c2NC=NC[C@H]3O)C[C@@H]1O | inactive
